# An excerpt weighted towards active compounds, which were near 1.3% of everything screened.
# LYPLA1 counter: counter-screen for PME1 inhibitors: inhibitors of human LYPLA1 | O75608 | recombinant LYPLA1, FP-Rh probe fluorescence polarization | inhibition, % at 5.9 µM | actives 0.16% (n = 320,000);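 active = inhibition above the mean of all tested compounds plus 3 SD, set per campaign, cut at about 14% in these data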;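 note: inhibitors block serine hydrolase probe labeling of LYPLA1 so polarization falls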
# PREPL inhibitor: inhibits the human prolyl oligopeptidase-like enzyme; recombinant PREPL, fluorescence polarization activity-based probe; Q4J6C6; inhibition, % at 5.96 µM; actives 0.68% (n = 320,000); AID 2751
# Target sequence (Q4J6C6 whole entry, looked up): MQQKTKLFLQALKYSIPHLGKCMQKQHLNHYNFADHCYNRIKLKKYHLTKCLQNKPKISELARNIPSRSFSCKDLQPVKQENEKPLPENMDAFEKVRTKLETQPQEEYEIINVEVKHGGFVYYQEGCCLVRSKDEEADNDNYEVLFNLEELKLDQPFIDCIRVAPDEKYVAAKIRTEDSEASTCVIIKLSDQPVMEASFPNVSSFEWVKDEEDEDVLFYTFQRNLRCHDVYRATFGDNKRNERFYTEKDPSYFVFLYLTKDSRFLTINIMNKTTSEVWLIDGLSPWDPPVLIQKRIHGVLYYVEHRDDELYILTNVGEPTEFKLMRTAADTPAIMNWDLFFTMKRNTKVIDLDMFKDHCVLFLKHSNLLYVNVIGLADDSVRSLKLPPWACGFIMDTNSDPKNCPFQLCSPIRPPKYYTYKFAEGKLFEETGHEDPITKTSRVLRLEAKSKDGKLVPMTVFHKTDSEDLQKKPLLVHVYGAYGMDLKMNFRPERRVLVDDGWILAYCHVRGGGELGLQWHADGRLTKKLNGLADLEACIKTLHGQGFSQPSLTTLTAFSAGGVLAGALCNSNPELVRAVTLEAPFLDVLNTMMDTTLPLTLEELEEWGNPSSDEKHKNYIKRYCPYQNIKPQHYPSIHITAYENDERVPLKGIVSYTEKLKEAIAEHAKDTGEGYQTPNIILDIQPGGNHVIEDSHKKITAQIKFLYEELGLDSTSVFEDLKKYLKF
# PME-1 primary: blocks human protein phosphatase methylesterase 1 | Q9Y570 | recombinant PME-1, FP-Rh probe fluorescence polarization | inhibition, % at 5.9 µM | actives 0.53% (n = 320,000);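 active = inhibition above the campaign mean of all compounds plus 3 SD, cut at about 26% in these data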;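 note: competitive labeling of PME-1 active site by serine hydrolase directed probe; inhibitors block probe labeling so polarization falls and inhibition rises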
# LYPLA2 counter: counter-screen for PME1 inhibitors: inhibitors of human LYPLA2. recombinant LYPLA2, FP-Rh probe fluorescence polarization. actives 0.38% (n = 320,000). inhibition, % at 5.9 µM;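 active = inhibition above the screen-wide mean plus 3 SD, limit set per campaign, cut at about 26% in these data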
# Fam108B counter: counter-screen for RBBP9 inhibitors: inhibitors of mouse Fam108B; recombinant Fam108B, FP-Rh probe fluorescence polarization; inhibition, % at 9.51 µM; actives 0.33% (n = 300,000);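 active = inhibition above the screen mean inhibition plus 3 SD, computed separately per campaign, cut at about 18% in these data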;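 note: inhibitors lower polarization as less probe binds the enzyme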
# PREPL inh cf: human PREPL inhibition, confirmation; shares compounds with PREPL inhibitor; actives 67% (n = 2,000); recombinant PREPL, fluorescence polarization activity probe; inhibition, % at 5.96 µM
# Numbers stand for hits; 0 = inactive; - = not tested or not shown. Cut-off read from the data, not from the text of the source, unless noted: active = inhibition above about 43%; inactive = the rest.
SMILES,LYPLA1 counter,PREPL inhibitor,PME-1 primary,LYPLA2 counter,Fam108B counter,PREPL inh cf
CCN(CC)c1ccc(-c2sc(Nc3ccccc3)n[n+]2-c2ccc(F)cc2)cc1,0,53.9,0,0,0,65.5
CCN(CCCNC(=O)C1c2ccccc2C(=O)N(CCOC)C1c1ccc(F)cc1)Cc1ccccc1 (centres undefined),0,49,0,0,0,0
COc1ccc(/C=N/N=C/c2ccc(OC)c(OC)c2)cc1OC,0,0,0,0,0,-
CC(C)CCC1(C)NC(=O)N(CC(=O)c2ccc[nH]2)C1=O (centres undefined),0,0,0,0,0,-
O=C(CSc1ccccn1)N1CCNC1=O,-,0,-,-,-,-
COc1cc(/C=C2/C(=O)NN(c3cccc(C)c3)C2=O)ccc1OC(=O)c1ccco1,0,56,0,0,0,0
Cc1c(C(=O)N2CCN(c3ccccc3)CC2)sc2ncnc(N3CCC(C)CC3)c12,0,0,0,0,0,-
CC(Sc1nc(N)cc(N)n1)C(=O)Nc1ccc(N2CCOCC2)cc1 (centres undefined),0,0,0,0,-,-
O=C(C[n+]1ccc(/C=C/c2ccccc2)cc1)c1ccc2c(c1)OCCO2,0,63,0,0,0,0
O=C(NCCCN1CCN(Cc2ccccc2)CC1)C1CCN(c2nnc(-n3cccc3)s2)CC1,0,44,0,0,0,0
CCc1ccc(Nc2n[n+](-c3ccccc3)c(-c3ccc(N(CC)CC)cc3)s2)cc1,0,63.9,0,0,0,67.7
C=CCn1cc(/C=N/Nc2nc3ccccc3[nH]2)c2ccccc21,0,45,0,0,0,50
Cc1ccc(S(=O)(=O)Nc2cc(C)c(O)cc2C)cc1,0,0,0,0,0,-
Cc1c(C)n(C)c2ccc(C(=O)NCCCN3CCN(c4ccccc4F)CC3)cc12,0,43.9,0,0,0,0
C[C@H]1CN([C@@H](C)CO)C(=O)Cc2cc(NC(=O)CCN3CCOCC3)ccc2O[C@@H]1CN(C)Cc1ccc(Oc2ccccc2)cc1,-,53,-,-,-,54
Nc1c(C(=O)N2CCCCC2)sc2nc3c(cc12)CCCC3,0,0,0,0,0,-
COCC(C)NS(=O)(=O)c1ccc(C(=O)NCCCn2ccc3ccccc32)cc1 (centres undefined),0,0,0,0,0,-
Nc1[nH]n(-c2ccccc2)c(=O)c1N=Nc1ccc2c(c1)OCO2,0,45,33,0,0,47
COc1ccc(-n2c(SCC(=O)N/N=C(\C)c3cccnc3)nc3ccccc3c2=O)cc1,0,0,0,0,0,-
O=C(CSc1nnc(COc2ccc(Cl)cc2)o1)NC1CC2CCC1C2 (centres undefined),0,46,0,0,0,0
COc1cccc(N2CCN(c3ncnc4c3[nH]c3ccccc34)CC2C)c1 (centres undefined),0,46,0,0,0,46
O=C(c1ccc(-c2cc(O)c3ncccc3c2)cc1)N1CCNCC1,-,55.0,-,-,-,48.9
COc1cccc(C2CC(c3ccc(C)cc3)Nc3nc(N)nn32)c1 (centres undefined),0,49,0,0,0,51
Cc1ccccc1OCCCC(=O)Nc1ccc(N2CCOCC2)cc1,0,50,0,0,0,0
CC(Sc1nnc(Nc2ccccc2)s1)C(=O)Nc1nc(-c2ccccc2)cs1 (centres undefined),0,0,0,0,0,-
SMILES,LYPLA1 counter,PREPL inhibitor,PME-1 primary,LYPLA2 counter,Fam108B counter,PREPL inh cf
Cc1nn(Cc2ccccc2)c2c1C(c1cccnc1)C(C#N)=C(N)O2 (centres undefined),0,0,0,0,0,-
COc1ccc(NC(=O)CN(C)C(=O)CSCc2ccc(C)cc2)cc1,0,0,0,0,0,-
O=C(Nc1ccc(N2CCN(C(=O)c3ccccc3)CC2)cc1)c1cc2ccccc2o1,0,45,0,0,0,0
Cc1cccn2c(=O)c3cc(C(=O)NCCc4ccccc4)c(=N)n(CCCn4ccnc4)c3nc12,0,66.3,0,0,0,57.6
CN1CCN(c2nc3c(c(=O)n(C)c(=O)n3C)n2CCSc2nc3ccccc3s2)CC1,0,45,0,0,0,0
Cc1cc[n+](CC(=O)c2ccccc2)c2ccccc12,0,60,0,0,0,0
COC(=O)C1CCN(CCCOc2ccc(CN3CCN(c4ccc([N+](=O)[O-])cc4)CC3)cc2)CC1,0,52,0,0,0,44
COc1ccc(C2=CCN3CCCCC3C2)c(-c2ccc(OC)c(OC)c2)c1 (centres undefined),-,47,-,-,-,0
c1cncc(N=c2scc(-c3cccc4ccccc34)n2CCCn2ccnc2)c1,0,53.4,0,0,0,53.9
CC(C)c1ccc(S(=O)(=O)/N=C2\C=C(NS(=O)(=O)c3ccccc3)C(=O)c3ccccc32)cc1,0,0,0,0,0,-
C[C@H]1CN([C@@H](C)CO)C(=O)Cc2cc(NC(=O)C3CC3)ccc2O[C@H]1CN(C)Cc1ccc(Oc2ccccc2)cc1,-,0,-,-,-,-
COc1cc(C(=O)NCC(=O)NCC2COc3ccccc3O2)cc(OC)c1OC (centres undefined),0,0,0,0,0,-
N#Cc1ccccc1S(=O)(=O)N1CCN(C(=O)CN2C(=O)NC3(CCCC3)C2=O)CC1,0,0,0,0,0,-
CCOc1c(OC(C)=O)ccc(/C=C2\N=C(SCC)SC2=O)c1[N+](=O)[O-],0,0,0,0,0,-
O=C(CSc1ccccc1)N1CCCC(N2CCN(c3ccc(F)cc3)CC2)C1 (centres undefined),0,0,0,0,0,-
CN(CC(=O)Nc1ccccc1Cl)C(=O)COC(=O)C1CCN(c2ccc(C(F)(F)F)cn2)CC1,0,0,0,0,0,-
O=C(O)COc1ccc(/C=N/NC(=O)COc2nsnc2N2CCOCC2)cc1,0,0,0,0,0,-
Cc1cc(=O)oc2cc(Oc3ncccc3[N+](=O)[O-])ccc12,0,0,0,0,0,-
O=C1S/C(=C\C=C\c2ccco2)C(=O)N1c1ccc(O)cc1,0,0,0,0,0,-
C#CCOCCOCCOCCNc1nc(N2CCN(C(=O)[C@H](Cc3cc4ccccc4[nH]3)n3cc([C@@H](N)C(C)CC)nn3)CC2)nc(N2CCN(C(=O)[C@H](CCCCN)n3cc([C@@H](N)CC(C)C)nn3)CC2)n1 (some centres undefined),0,46,0,0,0,50
COC(=O)c1[nH]c2ccc(C)cc2c1NC(=O)CN1CCCc2ccccc21,0,49,0,0,0,48
O=C1c2c(O)ccc(O)c2C(=O)c2c(NCCNCCO)ccc(NCCNCCO)c21,0,101.5,0,0,0,98.2
CC1CCCC(NC(=O)CSc2n[nH]c(=O)n2Cc2ccccc2)C1C (centres undefined),-,0,-,-,-,-
Cn1ccnc1SCC(=O)Nc1ccc(F)c([N+](=O)[O-])c1,0,0,0,0,0,-
Cc1c(C(=O)N2CCN(Cc3ccc4c(c3)OCO4)CC2)sc2ncnc(N3CCN(c4ccccc4F)CC3)c12,0,48,0,0,0,44
CCC(C(=O)OC(C)C(=O)Nc1ccc(Cl)cn1)c1ccccc1 (centres undefined),0,0,0,0,0,-
Cc1nc2ccc([N+](=O)[O-])cc2c(=O)n1Cc1cccc(Br)c1,0,45,0,0,0,0
COCC(C)N1CCC(n2nccc2NC(=O)CCCc2ccccc2)CC1 (centres undefined),0,0,0,0,0,-

# Assay outcomes from PubChem.
